# PMC9574860, “Chemical Toolkit for PARK7: Potent, Selective, and High-Throughput” (Journal of Medicinal Chemistry, 2022)
# Hit rate of the full screen: of about 7,900 compounds, about 400 (5.1%) showed an effect of 50% or more. Shown is part of a subset that was picked to be rich in strong results.
# Biological target: Parkinson's disease protein 7 (PARK7/DJ1) (human, UniProt Q99497)
# Assay: primary screen, percent inhibition; read as competition with a fluorescent probe by fluorescence polarization; higher = more effect of the substance
# Conditions: 100 µM
# Outline: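 Fluorescence-polarization probe displacement (JYQ-107, 20 nM final, 2 h) after 2 h preincubation of PARK7 (0.2 μM final) with each fragment at 100 μM final. Read-out ex/em 480/520 nm; remaining activity derived from FP signal loss relative to reference controls.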
# Sequence of Parkinson's disease protein 7 (PARK7/DJ1) (Q99497 whole entry, looked up): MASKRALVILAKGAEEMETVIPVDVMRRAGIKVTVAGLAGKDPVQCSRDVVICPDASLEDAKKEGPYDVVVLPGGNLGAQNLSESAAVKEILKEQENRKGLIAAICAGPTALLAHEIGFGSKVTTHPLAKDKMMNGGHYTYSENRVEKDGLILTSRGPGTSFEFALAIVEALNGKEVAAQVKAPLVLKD
row,Compound,Inhibition %
1,CC(C)Cc1ccc(C(C)NC(=O)CCl)cc1 (centres unmarked),9.76%
2,NC(=O)c1csc(C(=O)CCl)c1,101%
3,COc1ccc(B2OC(C)(C)C(C)(C)O2)c(N)c1,56%
4,O=C1CCCN1CCCl,5.09%
5,CC1(C)OB(c2ccncc2)OC1(C)C,4.41%
6,N#Cc1nc(C2CC2)n[nH]1,2.55%
7,N#Cc1cn(CCS)c(=O)[nH]c1=O,75.1%
8,C=CC(=O)N(C)CC(=O)N1CCOCC1,16.7%
9,N#Cc1cccc(N2CC(O)CC2c2ccccc2)n1 (centres unmarked),96.9%
10,CC1(C2CC2)CCN(c2cncc(C#N)n2)CC1,6.7%
11,CCN(C(=O)CCl)C1CC1,5.24%
12,O=C(CCl)N1CCCC1=O,79.2%
13,C=CC(=O)N1CCC(Oc2cccnc2N2CCCC2)C1 (centres unmarked),13.2%
14,Cc1ccc(S(=O)(=O)F)c2c1NCCC2,4.21%
15,Cc1noc2ncc(S(=O)(=O)OCC(F)(F)F)cc12,18.2%
16,Cc1ccc(C(=O)CCl)cc1,32.3%
17,O=C(CCCl)Nc1cccc(Cl)c1,-0.704%
18,N#Cc1ccccc1OS(=O)(=O)c1nccs1,25.6%

row,Compound,Inhibition %
1,C=CC(=O)Nc1ccccc1N1CCNC(=O)C1,10.7%
2,Cl.O=S(=O)(F)C1CCCNC1 (centres unmarked),8.33%
3,CS(=O)(=O)n1cnc2ccccc21,11.4%
4,C=CC(=O)N1CCCC(CC#N)C1 (centres unmarked),5.07%
5,COC(=O)c1sccc1NC(=O)CCl,3.83%
6,Cc1nccc(NS(=O)(=O)c2ccc(S(=O)(=O)F)cc2)n1,57.9%
7,CCN(C(=O)CCl)c1nc2ccccc2s1,24.6%
8,CC1C(=O)Nc2ccc(C(=O)CCl)cc21 (centres unmarked),85.9%
9,Cl.O=C(CCl)c1ccncc1,95.3%
10,COc1ccc(S(=O)(=O)N(C)C)cc1NC(=O)CCl,20.4%
11,CC1(C)OB(c2ccc(N)cc2)OC1(C)C,5.89%
12,C=CC(=O)NCC1c2ccccc2C(=O)N1C (centres unmarked),7.14%
13,Cn1cc(S(=O)(=O)F)c(N)n1,7.95%
14,COc1nscc1B1OC(C)(C)C(C)(C)O1,20.8%
15,CCN(CC1COc2ccccc2O1)C(=O)CCl (centres unmarked),21.2%
16,Cc1cc(C(=O)Cn2cnc(C#N)n2)c(C)s1,2.94%
17,O=C(CCl)N(C1CCCCC1)C1CCCCC1,4.3%
